# Data as given in PubChem BioAssay (NCI).
# About 79,000 compounds went through this panel and 15% of them were active in at least one assay; those are over-represented in the sample as a whole. A number with no mark means an inactive call. Calls of active or inactive are those of the source. Cut-off read from the data, not from the text of the source: active = growth inhibition above about 70%; inactive = the rest.
# How the values were obtained:
# [1] = NCI Yeast Anticancer Drug Screen. Data for the rad52 strain (AID 147);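 note: 0% = growth of vehicle-treated control cultures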; details: S. cerevisiae rad52 mutant growth inhibition, active compounds read high
# In short: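 The repair-mutant yeast strain was incubated with compounds, then growth was read and inhibition derived relative to vehicle.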
# [2] = NCI Yeast Anticancer Drug Screen. Data for the wt1 strain (AID 149);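 note: 0% = growth of vehicle-treated wt1 cultures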; details: S. cerevisiae wt1 strain (SPY 50644) growth inhibition, active compounds read high
# In short: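 wt1 yeast, compound-treated; % growth inhibition vs vehicle control.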
# [3] = NCI Yeast Anticancer Drug Screen. Data for the rad50EPP+ strain (AID 151);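 note: 0% = growth of vehicle-treated control cultures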; details: S. cerevisiae rad50 mutant strain, active compounds read high
# In short: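 Vehicle-normalised growth inhibition; rad50EPP+ yeast strain, altered in DNA damage repair, compound-treated.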
# [4] = NCI Yeast Anticancer Drug Screen. Data for the rad50 strain (AID 155);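 note: 0% = growth of vehicle-only cultures of the same strain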; details: S. cerevisiae rad50 strain growth inhibition, active compounds read high
# In short: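 Genetically altered yeast (DNA repair pathway); compound treatment; growth inhibition vs vehicle ctrl.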
# [5] = NCI Yeast Anticancer Drug Screen. Data for the mec2-1 strain (AID 157); details: S. cerevisiae mec2-1 strain, active compounds read high
# In short: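 Mutant yeast (mec2-1) grown with compound; growth inhibition relative to vehicle control reported.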
# [6] = NCI Yeast Anticancer Drug Screen. Data for the rad14 strain (AID 159);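 note: 0% = growth of vehicle-treated control cultures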; details: S. cerevisiae rad14 strain growth inhibition, active compounds read high
# In short: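 Test compounds were applied to a repair-deficient yeast strain. Its growth was then compared with that of cultures given vehicle alone, and inhibition was expressed relative to those controls.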
# [7] = NCI Yeast Anticancer Drug Screen. Data for the sgs1 mgt1 strain (AID 161);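 note: 0% = growth of cultures given vehicle only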; details: S. cerevisiae sgs1 mgt1 strain, active compounds read high
# In short: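 Growth of a repair-deficient yeast mutant was monitored after compound treatment and expressed as inhibition relative to vehicle-treated cultures.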
# [8] = NCI Yeast Anticancer Drug Screen. Data for the CLN2oe strain (AID 163);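 note: 0% = growth of vehicle-only control cultures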; details: S. cerevisiae CLN2oe strain, active compounds read high
# In short: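 Compounds are applied to yeast harbouring a defined cell-cycle control change; reduced growth compared with vehicle-treated controls gives the value.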
# [9] = NCI Yeast Anticancer Drug Screen. Data for the cln2 rad14 strain (AID 165);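 note: 0% = growth equal to vehicle treated cultures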; details: S. cerevisiae cln2 rad14 strain, active compounds read high
# In short: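 Readout is yeast growth inhibition versus vehicle-treated controls, using a strain with cln2 and rad14 alterations exposed to compound.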
# [10] = NCI Yeast Anticancer Drug Screen. Data for the bub3 strain (AID 167); details: S. cerevisiae bub3 mutant strain, active compounds read high
# In short: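 Yeast carrying a defined mutation is treated with each compound, and growth is compared with that of vehicle-exposed cells to give inhibition.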
# [11] = NCI Yeast Anticancer Drug Screen. Data for the wt2 strain (AID 169);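 note: 0% = growth of vehicle-treated yeast cultures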; details: S. cerevisiae wt2 strain growth inhibition, active compounds read high
# In short: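 Against vehicle-treated controls, the growth of yeast exposed to each compound was compared, and the inhibition was recorded.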
# [12] = NCI Yeast Anticancer Drug Screen. Data for the mlh1 strain (AID 171);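 note: 0% = growth of vehicle-treated control cultures of the same strain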; details: S. cerevisiae mlh1 strain growth inhibition, active compounds read high
# In short: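 Measured: yeast growth. Reference: vehicle-treated controls. Organism: strain with a defined alteration affecting DNA damage repair or cell cycle control, treated with compound.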
# [13] = NCI Yeast Anticancer Drug Screen. Data for the sgs1 strain (AID 173);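 note: 0% = growth of vehicle-only control cultures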; details: S. cerevisiae sgs1 mutant, active compounds read high
# In short: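 Each compound was added to cultures of the altered yeast strain. Growth was recorded, and inhibition was derived by comparison with vehicle controls.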
# [14] = NCI Yeast Anticancer Drug Screen. Data for the mlh1 rad18 strain (AID 175); details: S. cerevisiae mlh1 rad18 strain growth inhibition, active compounds read high
# In short: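 Genetically defined yeast (DNA repair-deficient) exposed to compounds; growth inhibition determined relative to vehicle.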
# [15] = NCI Yeast Anticancer Drug Screen. Data for the rad18 strain (AID 177); details: S. cerevisiae rad18 mutant growth inhibition, active compounds read high
# In short: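 Vehicle-treated cultures served as the baseline for scoring compound-induced growth inhibition in DNA-repair-mutant yeast.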
# [16] = at 5.0 µM (retest, dose inferred, filed as 0.5)
# [17] = at 50.0 µM (retest, dose inferred, filed as 5.0)
smiles,measurement,setting,value
O=c1ccc(N=Nc2ccccc2)ccc1O,growth inhibition,[1]; at 1.2 µM,0%
same,growth inhibition,[1]; at 3.7 µM,42%
same,growth inhibition,[1]; at 11.0 µM,95% (active)
same,growth inhibition,[1]; at 33.0 µM,99% (active)
same,growth inhibition,[1]; at 100.0 µM,98% (active)
same,growth inhibition,[2]; at 1.2 µM,16%
same,growth inhibition,[2]; at 3.7 µM,56%
same,growth inhibition,[2]; at 11.0 µM,97% (active)
same,growth inhibition,[2]; at 33.0 µM,99% (active)
same,growth inhibition,[2]; at 100.0 µM,97% (active)
same,growth inhibition,[3]; at 1.2 µM,-8%
same,growth inhibition,[3]; at 3.7 µM,11%
same,growth inhibition,[3]; at 11.0 µM,88% (active)
same,growth inhibition,[3]; at 33.0 µM,98% (active)
same,growth inhibition,[3]; at 100.0 µM,97% (active)
same,growth inhibition,[4]; at 1.2 µM,18%
same,growth inhibition,[4]; at 3.7 µM,87% (active)
same,growth inhibition,[4]; [16],34%
same,growth inhibition,[4]; at 11.0 µM,97% (active)
same,growth inhibition,[4]; at 33.0 µM,99% (active)
same,growth inhibition,[4]; [17],99% (active)
same,growth inhibition,[4]; at 50.0 µM,98.7% (active)
same,growth inhibition,[4]; at 100.0 µM,98% (active)
same,growth inhibition,[5]; at 1.2 µM,-1%
same,growth inhibition,[5]; at 3.7 µM,37%
same,growth inhibition,[5]; [16],28%
same,growth inhibition,[5]; at 11.0 µM,93% (active)
same,growth inhibition,[5]; at 33.0 µM,99% (active)
same,growth inhibition,[5]; [17],99% (active)
same,growth inhibition,[5]; at 50.0 µM,98.7% (active)
same,growth inhibition,[5]; at 100.0 µM,98% (active)
same,growth inhibition,[6]; at 1.2 µM,1%
same,growth inhibition,[6]; at 3.7 µM,91% (active)
same,growth inhibition,[6]; at 11.0 µM,98% (active)
same,growth inhibition,[6]; at 33.0 µM,99% (active)
same,growth inhibition,[6]; at 100.0 µM,99% (active)
same,growth inhibition,[7]; [16],44%
same,growth inhibition,[7]; [17],99% (active)
same,growth inhibition,[7]; at 50.0 µM,98.7% (active)
same,growth inhibition,[8]; at 1.2 µM,-6%
same,growth inhibition,[8]; at 3.7 µM,33%
same,growth inhibition,[8]; at 11.0 µM,93% (active)
same,growth inhibition,[8]; at 33.0 µM,98% (active)
same,growth inhibition,[8]; at 100.0 µM,97% (active)
same,growth inhibition,[9]; [16],-3%
same,growth inhibition,[9]; [17],98% (active)
same,growth inhibition,[9]; at 50.0 µM,98.1% (active)
same,growth inhibition,[10]; at 1.2 µM,10%
same,growth inhibition,[10]; at 3.7 µM,77% (active)
same,growth inhibition,[10]; [16],22%
same,growth inhibition,[10]; at 11.0 µM,97% (active)
same,growth inhibition,[10]; at 33.0 µM,99% (active)
same,growth inhibition,[10]; [17],99% (active)
same,growth inhibition,[10]; at 50.0 µM,97.8% (active)
same,growth inhibition,[10]; at 100.0 µM,99% (active)
same,growth inhibition,[11]; at 1.2 µM,31%
same,growth inhibition,[11]; at 3.7 µM,87% (active)
same,growth inhibition,[11]; at 11.0 µM,99% (active)
same,growth inhibition,[11]; at 33.0 µM,99% (active)
same,growth inhibition,[11]; at 100.0 µM,98% (active)
same,growth inhibition,[12]; at 1.2 µM,10%
same,growth inhibition,[12]; at 3.7 µM,90% (active)
same,growth inhibition,[12]; at 11.0 µM,98% (active)
same,growth inhibition,[12]; at 33.0 µM,99% (active)
same,growth inhibition,[12]; at 100.0 µM,99% (active)
same,growth inhibition,[13]; at 1.2 µM,4%
same,growth inhibition,[13]; at 3.7 µM,62%
same,growth inhibition,[13]; at 11.0 µM,97% (active)
same,growth inhibition,[13]; at 33.0 µM,99% (active)
same,growth inhibition,[13]; at 100.0 µM,98% (active)
same,growth inhibition,[14]; [16],59%
same,growth inhibition,[14]; [17],99% (active)
same,growth inhibition,[14]; at 50.0 µM,98.8% (active)
same,growth inhibition,[15]; at 1.2 µM,9%
same,growth inhibition,[15]; at 3.7 µM,64%
same,growth inhibition,[15]; at 11.0 µM,97% (active)
same,growth inhibition,[15]; at 33.0 µM,99% (active)
same,growth inhibition,[15]; at 100.0 µM,98% (active)
CC1(C)C(C=O)=CCC1CC(N)=O (stereo unspecified),growth inhibition,[1]; at 1.2 µM,-1%
same,growth inhibition,[1]; at 3.7 µM,-1%
same,growth inhibition,[1]; at 11.0 µM,0%
same,growth inhibition,[1]; at 33.0 µM,7%
same,growth inhibition,[1]; at 100.0 µM,80% (active)
same,growth inhibition,[2]; at 1.2 µM,-1%
same,growth inhibition,[2]; at 3.7 µM,0%
same,growth inhibition,[2]; at 11.0 µM,2%
same,growth inhibition,[2]; at 33.0 µM,3%
same,growth inhibition,[2]; at 100.0 µM,29%
same,growth inhibition,[3]; at 1.2 µM,1%
same,growth inhibition,[3]; at 3.7 µM,-2%
same,growth inhibition,[3]; at 11.0 µM,0%
same,growth inhibition,[3]; at 33.0 µM,20%
same,growth inhibition,[3]; at 100.0 µM,93% (active)
same,growth inhibition,[4]; at 1.2 µM,-1%
same,growth inhibition,[4]; at 3.7 µM,-1%
same,growth inhibition,[4]; [16],-2%
same,growth inhibition,[4]; at 11.0 µM,-1%
same,growth inhibition,[4]; at 33.0 µM,1%
same,growth inhibition,[4]; [17],43%
same,growth inhibition,[4]; at 50.0 µM,98.5% (active)
same,growth inhibition,[4]; at 100.0 µM,40%
same,growth inhibition,[5]; at 1.2 µM,0%
same,growth inhibition,[5]; at 3.7 µM,2%
same,growth inhibition,[5]; [16],4%
same,growth inhibition,[5]; at 11.0 µM,1%
same,growth inhibition,[5]; at 33.0 µM,7%
same,growth inhibition,[5]; [17],39%
same,growth inhibition,[5]; at 50.0 µM,98% (active)
same,growth inhibition,[5]; at 100.0 µM,96% (active)
same,growth inhibition,[6]; at 1.2 µM,-3%
same,growth inhibition,[6]; at 3.7 µM,-2%
same,growth inhibition,[6]; at 11.0 µM,-3%
same,growth inhibition,[6]; at 33.0 µM,6%
same,growth inhibition,[6]; at 100.0 µM,99% (active)
same,growth inhibition,[7]; [16],-3%
same,growth inhibition,[7]; [17],-2%
same,growth inhibition,[7]; at 50.0 µM,87.3% (active)
same,growth inhibition,[8]; at 1.2 µM,-5%
same,growth inhibition,[8]; at 3.7 µM,-2%
same,growth inhibition,[8]; at 11.0 µM,-1%
same,growth inhibition,[8]; at 33.0 µM,-2%
same,growth inhibition,[8]; at 100.0 µM,12%
same,growth inhibition,[9]; [16],-3%
same,growth inhibition,[9]; [17],4%
same,growth inhibition,[9]; at 50.0 µM,38.4%
same,growth inhibition,[10]; at 1.2 µM,-3%
same,growth inhibition,[10]; at 3.7 µM,-7%
same,growth inhibition,[10]; [16],-19%
same,growth inhibition,[10]; at 11.0 µM,-2%
same,growth inhibition,[10]; at 33.0 µM,-5%
same,growth inhibition,[10]; [17],-8%
same,growth inhibition,[10]; at 50.0 µM,99.2% (active)
same,growth inhibition,[10]; at 100.0 µM,93% (active)
same,growth inhibition,[11]; at 1.2 µM,-1%
same,growth inhibition,[11]; at 3.7 µM,1%
same,growth inhibition,[11]; at 11.0 µM,4%
same,growth inhibition,[11]; at 33.0 µM,9%
same,growth inhibition,[11]; at 100.0 µM,83% (active)
same,growth inhibition,[12]; at 1.2 µM,2%
same,growth inhibition,[12]; at 3.7 µM,0%
same,growth inhibition,[12]; at 11.0 µM,4%
same,growth inhibition,[12]; at 33.0 µM,9%
same,growth inhibition,[12]; at 100.0 µM,96% (active)
same,growth inhibition,[13]; at 1.2 µM,-1%
same,growth inhibition,[13]; at 3.7 µM,4%
same,growth inhibition,[13]; at 11.0 µM,6%
same,growth inhibition,[13]; at 33.0 µM,23%
same,growth inhibition,[13]; at 100.0 µM,99% (active)
same,growth inhibition,[14]; [16],-6%
same,growth inhibition,[14]; [17],71% (active)
same,growth inhibition,[14]; at 50.0 µM,88.7% (active)
same,growth inhibition,[15]; at 1.2 µM,0%
same,growth inhibition,[15]; at 3.7 µM,0%
same,growth inhibition,[15]; at 11.0 µM,22%
same,growth inhibition,[15]; at 33.0 µM,6%
same,growth inhibition,[15]; at 100.0 µM,54%
